Out of some 150,000 compounds screened, about 540 (0.36%) showed an effect of 50% or more. The list comes from a sample in which strong results are over-represented; it also holds similar structures and randomly drawn compounds.

The test has as its system Plasmodium falciparum. As to the kind of experiment: Primary screen in NF54 nanoGlo assay, in single point, at 2uM, 72h; a lower Z score goes with more inhibition. Format: functional, Erythrocyte. Particulars: timepoint 72 hour.
By % Inhibition is commonly meant the drop in the measured response relative to a control, in per cent. Consider `CC[C@H](C)NC(=O)COc1ccc(Cl)cc1C(N)=O`, for which the “% Inhibition” value is -8% and the Z score is given as 0.84.
With `COc1ccc(CNCCC2C(C)CN(C)C(C)C2Cc2ccccc2)cc1` (centres undefined), the “% Inhibition” value was 55% and the Z score is recorded as -7.17.
In the same order, the values of `Cn1nccc1[C@@H](O)CNC(=O)C1(c2cccnc2)CC2(CCC2)C1` are -8% and 1.59.
In the same order, the values of `O=C(NCC1CC1)c1ccc2[nH]c3c(c2c1)CCCCC3` are -12% and 1.65.
In the same order, the values of `CN(C[C@H](O)C(F)(F)F)C(=O)c1ccc(C#N)cn1` are -15% and 1.32.
`COc1ccc(CCc2nc(NC(=O)C(C)C)n[nH]2)cc1OC`: the “% Inhibition” value was determined as 13% and the Z score is on record as -1.63.
In the same order, the values of `Nc1c2c(-c3ccc(F)cc3)nc(NCCN3CCCCC3)nc2nn1-c1ccc(Cl)cc1` are -19% and 1.69.
In the same order, the values of `CC(CCc1cccn1C)NC(=O)NC1CCN(c2cnn(C)c2)C1` (centres undefined) are -1% and 0.08.
In the same order, the values of `COc1ccc(NC(=O)C2(N(Cc3nc(-c4ccccc4)cs3)C(=O)Cn3nnc4ccccc43)CCCCC2)cc1` are 55% and -6.2.
In the case of `Cc1ccccc1CC(=O)N[C@H]1CCCCNC1=O`, the “% Inhibition” value turned out to be 0% and the Z score was 0.03.
In the same order, the values of `COc1cccc(C(=O)N2CCN(C(=O)Cn3cc(Cl)cn3)CC2)c1` are -4% and 0.42.
For the molecule `CCCOc1ccc(C2C3C(=O)N(c4cccc5ccccc45)C(=O)C3ON2c2ccccc2)cc1OC` (centres undefined), the “% Inhibition” value is -14% and the Z score was determined as 1.48.
In the same order, the values of `CC(C)c1cc(-c2nc(-c3ccccn3)no2)[nH]n1` are -11% and 1.24.
In the same order, the values of `C[n+]1cnc(-c2ccccc2)cc1-c1ccccc1` are 1% and -0.07.
`Cc1n[nH]c(C)c1CCCNC(=O)[C@@H]1Cc2ccccc2CN1C`: the “% Inhibition” value is given as -7% and the Z score is recorded as 1.24.
In the same order, the values of `c1ccc2c(c1)CCCC2N1CCCC(Cn2cncn2)C1` (centres undefined) are -9% and 1.31.
In the same order, the values of `O=C(Cc1ccc(N(Cc2cccc(F)c2)C(=O)C2CCCC2)cc1)NCCN1CCCC1` are 25% and -2.85.
In the same order, the values of `CN(C)Cc1ccc(NC(=O)c2cc(F)cc3c(=O)c4cc(F)ccc4[nH]c23)cc1` are 77% and -11.59.
As for `Cc1nc(NC(=O)CC2=CCCCC2)n(C)n1`, the “% Inhibition” value is 5% and the Z score is -0.53.
In the same order, the values of `O=C1N[C@H]2C[C@@H](C(=O)NC[C@H]3O[C@H](CCOc4ccccc41)CC[C@@H]3O)N(Cc1ccc3c(c1)OCO3)C2` are 26% and -2.92.
Turning to `Cc1c(C(=O)[C@H](C#N)c2nnc(N3CCOCC3)n2-c2ccccc2)nnn1-c1ccc(F)cc1`, the “% Inhibition” value is -7% and the Z score turned out to be 1.18.
In the same order, the values of `CC(CNC(=O)N(C)CCc1cccs1)N1CCOCC1C` (centres undefined) are 5% and -0.94.
In the same order, the values of `Cc1cc(=O)[nH]c(-n2nc(C3CC3)cc2NC(=O)C(C)(C)Oc2ccc(Cl)cc2)n1` are 84% and -15.44.
In the same order, the values of `Cc1cccc(C)c1OCC(=O)Nc1ccc(-c2nc3cc4ccccc4cc3[nH]2)cc1` are 49% and -5.57.
With `CC(C)n1ncc2c1CC(NC(=O)CCC1CCCO1)CC2` (centres undefined), the “% Inhibition” value worked out at -3% and the Z score was 0.62.
In the same order, the values of `COc1ccc2c(c1)OC13CCN(C)CC1C2C(C(=O)c1ccccc1OC)C(=O)N3` (centres undefined) are 58% and -6.85.
In the same order, the values of `CCN(C)C1(CNC(=O)c2cccc(-c3ncc(F)c(NC)n3)c2)CCCC1` are 3% and -0.53.
